Source: PubChem BioAssay (National Center for Advancing Translational Sciences (NCATS))
This is a sample that favours compounds with a hit; in the whole collection about 19% have one here.
HT1080 IDH1KD tx: qHTS for induction of synthetic lethality in tumor cells producing 2HG: qHTS for the HT-1080-IDH1KD cell line; Potency, µM (highest dose often 46.1 µM), most hits filed as cytotoxic; HT-1080 IDH1 knockdown viability, ATP luminescence, 48 h; AID 686971, 2013; 360,000 compounds, 2% hits
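After a 2 h attachment period, IDH1KD HT-1080 cells took pin-transferred compound for 48 h at 37 °C; ATP-based luminescence after 10 min room-temperature reagent incubation reported viability.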
HT1080-NT tox: qHTS for induction of synthetic lethality in tumor cells producing 2HG: qHTS for the HT-1080-NT fibrosarcoma cell line. Potency, µM (doses to about 46.1 µM), most hits filed as cytotoxic. 360,000 compounds, 1.6% hits. HT-1080-NT fibrosarcoma viability, CellTiter-Glo ATP luminescence, 48 h;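 note: NT is the 2HG producing partner of a matched IDH1 knockdown line; nearly all actives have a fitted effect of over 55% in size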
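Compounds were tested in concentration-response format on HT-1080-NT cells for 48 hours at 37 degrees C. Cell viability came from CellTiter-Glo luminescence; curves were classified by r2, response magnitude and activity.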
ELG1 repair inh: qHTS screen for small molecules that inhibit ELG1-dependent DNA repair in human embryonic kidney (HEK293T) cells expressing luciferase-tagged ELG1. HEK293T ELG1-luciferase reporter, luminescence, 16 h; DNA damage induced by 5-fluorouridine. Potency, µM (highest dose often 46.1 µM), actives largely listed as inhibitors. 330,000 compounds, 2.3% hits; note: nearly all actives have a fitted effect of over 55% in size
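DMSO vehicle served as the neutral condition. Each well held 2,000 cells given 5-fluorouridine plus compound; after 16 hr at 37 °C/5% CO2, ONE-Glo was added and luciferase measured 30 min later.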
TDP1 cell CPT: qHTS for Inhibitors of human tyrosyl-DNA phosphodiesterase 1 (TDP1): qHTS in cells in presence of CPT | chicken DT40 Tdp1-/-;hTDP1 cells + 20 nM CPT, ATP luminescence, 48 h | Potency, µM (highest dose often 46.2 µM), most hits filed as inhibitors | 420,000 compounds, 12% hits | AID 686979, 2013; note: nearly all actives have a fitted effect of over 55% in size
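Chicken DT40 Tdp1-/- cells stably complemented with human TDP1 were seeded at 400 cells/well in medium containing 20 nM camptothecin, exposed to pin-transferred compounds, and grown at 37 °C for at least 48 hr. Viability was read as ATP luminescence.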
DT40 TDP1 no CPT: qHTS for Inhibitors of human tyrosyl-DNA phosphodiesterase 1 (TDP1): qHTS in cells in absence of CPT; DT40 Tdp1-/- hTDP1 cells, no CPT, ATP luminescence, 48 h; 420,000 compounds, 15% hits; Potency, µM (top dose mostly 46.2 µM), most hits filed as inhibitors; note: nearly all actives have a fitted effect of over 55% in size
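Chicken DT40 Tdp1-/- cells complemented with human TDP1, screened without camptothecin (DMSO vehicle only), 400 cells/well. Compounds pin-transferred, cells incubated at 37 °C for at least 48 hr. Growth read as ATP-dependent luminescence (CellTiter-Glo, 30 min at RT).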
IL1B secr inh: qHTS for Inhibitors of Inflammasome Signaling: IL-1-beta AlphaLISA Primary Screen | activity change, % at 57.5 µM | THP-1 LPS/ATP IL-1B secretion, AlphaLISA, 16 h; hits give low values | 360,000 compounds, 4.7% hits; in the data active = activity change below about -50%; inconclusive = mostly about -30% to -49%
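THP-1 cells pretreated 1 hr with compounds (up to 57.5 uM final), then stimulated with LPS (250 ng/mL final) plus ATP (1.25 mM final); secreted IL-1B measured by AlphaLISA after 16 hr, decreased signal indicating inhibition.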
A number is an active result; 0 = inactive; ? = inconclusive; - = not tested or not shown; [ ] = dose if it differs, or a comment. Unless noted, calls come from the whole dose curve; as a rule, active = well fitted curve in the direction sought with a large enough effect; inconclusive = small, poorly fitted or top-dose-only effect, or another doubt; inactive = no such curve, though single readings can be large; an effect the other way counts as inactive or inconclusive.

SMILES	HT1080 IDH1KD tx	HT1080-NT tox	ELG1 repair inh	TDP1 cell CPT	DT40 TDP1 no CPT	IL1B secr inh
O=c1[nH]cnc2scc(-c3ccccc3)c12	0	0	0	0	0	0
CCOc1ccc2[nH]c(=O)c(CN(CCc3ccccc3)C(=O)c3cnccn3)cc2c1	0	0	0	?	16µM	0
CN(C)c1ccc(/C=C/C#N)cc1	0	0	0	0	0	0
COc1ccc(C)cc1NC(=O)N(C(C)C)C1CCN(C(C)=O)CC1	-	-	-	0	0	-
COc1ccc([N+](=O)[O-])cc1C(=O)Nc1ccc(Cc2ccncc2)cc1	0	0	?	0	?	0
O=C(Oc1ccccc1)c1cccc(C(=O)Oc2ccccc2)c1	-	-	-	0	0	-
Cc1cc(C)cc(NS(=O)(=O)c2ccc(-n3cccn3)cc2)c1	-	-	-	16µM	?	-
CCc1nc2cc([N+](=O)[O-])c([N+](=O)[O-])cc2[nH]1	0	0	0	0	0	0
Cc1cc(C)c(NC(=O)C2CCN(C(=O)c3ccco3)CC2)c(C)c1	0	0	0	0	0	0
CCn1cc2nc(SCC(=O)Nc3ccc(OC)c(Cl)c3)n(Cc3ccc(OC)cc3)c(=O)c2n1	-	-	-	0	0	-
C=CCOC(=O)c1[nH]c2c(c1C)C(=O)CC(c1ccco1)C2 (stereo not drawn)	0.37µM	?	0	0.021µM	0.0065µM	0
COc1cc2c(cc1OC)CN(c1ccc(C(F)(F)F)cn1)CC2	?	?	?	?	16µM	-90
Cc1ccccc1C(c1ncccc1C)N(C)C(=O)C1CCN(CCOc2ccc(Cl)cc2Cl)CC1 (stereo not drawn)	23.1µM	?	-	?	?	?
CCOC(=O)c1ccc(NS(=O)(=O)c2c(C)[nH]c(C)c2C(=O)N2CCCCC2)cc1	0	0	0	?	0	0
COCCn1c(SCc2nc3ccccc3c(=O)[nH]2)nc2ccccc2c1=O	?	?	0	?	?	0
CCOC(=O)CCC(NC(=O)c1ccc(Nc2nc3ccccc3nc2C(=O)OCC)cc1)C(=O)OCC (stereo not drawn)	0	0	-	10.3µM	7.31µM	0
COc1cc2c(cc1OC)C(c1c(-c3c(Cl)cccc3Cl)noc1C)=NCC2	?	0	-	23.1µM	10.3µM	0
COc1cc2c(cc1NC(=O)c1cc(-c3cccnc3)nc3ccc(C)cc13)oc1ccccc12	0	0	0	11µM	?	?
CNC(=O)/C(C#N)=C/c1cc(C)n(-c2ccc(N3CCOCC3)cc2)c1C	0	0	?	3.3µM	?	0
COc1ccc(NC(=O)COc2ccccc2C#N)c(S(=O)(=O)N2CCCCC2)c1	0	0	20.6µM	?	?	0
COc1cccc(C2C(C(=O)c3ccc(C)o3)=C(O)C(=O)N2CCN2CCOCC2)c1 (stereo not drawn)	0	0	21µM	0	0	0
CCc1ccc2oc(C(=O)NCC(c3ccc(Cl)cc3)N3CCOCC3)c(C)c2c1 (stereo not drawn)	-	-	-	8.2µM	8.2µM	-
O=C(c1cnccn1)N1CCC2(CCN(Cc3ccncc3)CC2)CC1	-	-	-	0	?	-
O=C(N/N=C/c1ccc2c(c1)OCO2)c1cc(-c2ccncc2)nc2ccccc12	2.59µM	?	0	3.66µM	4.11µM	0
O=C(NCCc1ccc(Cl)cc1)c1cc(-c2ccccn2)nc2ccccc12	0	0	?	?	?	0
SMILES	HT1080 IDH1KD tx	HT1080-NT tox	ELG1 repair inh	TDP1 cell CPT	DT40 TDP1 no CPT	IL1B secr inh
O=C(/C=C/c1c(Cl)cccc1Cl)Nc1ccncc1	0	0	?	?	20.6µM	-59.9
CC(C)CC(=O)Nc1cc([N+](=O)[O-])ccc1Cl	0	0	0	0	0	0
Cc1ccc2c(c1)nnn2C1CCN(C(=O)Nc2ccccc2C)CC1	0	0	0	0	0	-57.4
Cc1c(NS(=O)(=O)c2ccc3c(c2)OCCO3)cccc1-c1nc2cccnc2s1	0	0	?	?	12µM	0
CCSc1ncc(Cl)c(C(=O)N(Cc2ccc(N(C)C)cc2)Cc2ccco2)n1	-	-	-	?	20.6µM	-
O=C(CSc1ncnc2ccccc12)c1ccc2c(c1)OCCO2	0	?	?	18µM	18µM	0
Cc1cccc(-c2c3c(=O)n(C)c(=O)n(C)c3cn2-c2ccccc2O)c1	0	0	0	?	0	0
CC(=O)N1CCC2(CCCN(c3ccccn3)C2)CC1	-	-	-	?	0	-
COc1cc(C2C(C#N)=C(N)Oc3cc(N)ccc32)cc(OC)c1OC (stereo not drawn)	0.581µM	?	?	0.92µM	0.651µM	0
CN(C)CCCn1c(N)c(S(=O)(=O)c2ccccc2)c2nc3ccccc3nc21	0	0	0	18µM	?	0
CCOC(=O)CC(=O)CSc1ccc2nnc(-c3cccc(F)c3)n2n1	?	0[9.24 µM]	?	0	0	?
Cc1ccc(-n2ncc3c2CCCC3NC(=O)c2ccccc2N2CCOCC2)cc1C (stereo not drawn)	0	0	0	16µM	?	0
COc1ccccc1CN1C(=O)C(C)ON=C1c1ccccc1F (stereo not drawn)	0	0	-	0	?	0
CCCCOc1ccc(/C=N/NC(=O)c2nnn(-c3nonc3N)c2C)cc1	0	0	0	0	0	0
Cc1ccccc1OCC(=O)Nc1ccc2[nH]ncc2c1	0	0	0	0	0	0
CCC1CN(CC(=O)NCc2n[nH]c3c2CCCCC3)Cc2cc(OC)ccc2O1 (stereo not drawn)	-	-	-	0[9.04 µM]	?	-
O=C(CCn1c(=O)[nH]c2ccsc2c1=O)NCc1ccc(F)cc1	0	0	0	0	0	0
COc1ccc(-c2nc(-c3ccccc3)c(-c3ccccc3)[nH]2)cc1Br	-	-	-	18.4µM	13µM	-
CCOc1ccc(NC(=O)CSc2nccn(-c3ccc4c(c3)OCCO4)c2=O)cc1	0	0	0	0	15µM	0
O=C(N/N=C/c1ccc2c(c1)OCO2)c1ccc(NS(=O)(=O)c2cccs2)cc1	?	0	0	0	0	-60.2
O=C(/C=C/c1ccccc1Cl)Nc1cccc(S(=O)(=O)NC2=NCCCCC2)c1	0	?	0	?	?	-64
O=C(CSc1nnc(-c2ccco2)o1)N1CCCCC1	0	0	?	0	0	0
O=C(NCCN1CCOCC1)c1ccc(NC(=O)c2ccc(Br)o2)cc1	0	0	-	0	0	0
